Assay results published in PMC12618258.

How the values were obtained:
Assay in all cases: cross-link between two proteins; cross-linking mass spectrometry
[1] = target: Large ribosomal subunit protein eL24 (UniProt P83731)
[2] = target: Large ribosomal subunit protein eL38 (UniProt P63173)
[3] = target: Large ribosomal subunit protein eL30 (UniProt P62888)
[4] = target: Large ribosomal subunit protein eL6 (UniProt Q02878)
[5] = target: Large ribosomal subunit protein uL3 (UniProt P39023)

Large ribosomal subunit protein eL31, P62899
listed as a hit [1]: yes

Large ribosomal subunit protein eL22, P35268
listed as a hit [1]: yes | listed as a hit [2]: yes

Small ribosomal subunit protein uS4, P46781
listed as a hit [3]: yes

Small ribosomal subunit protein uS5, P15880
listed as a hit [4]: yes

Large ribosomal subunit protein eL13, P26373
listed as a hit [5]: yes
